We go through 58 molecules from ChEMBL document CHEMBL3988442, “University of Dundee, Small-Polar-MMV Screening Library” (2021).

Out of some 48,000 compounds screened, about 13,000 (27%) showed an effect of 50% or more. The list shows a part of the results.

For the experiment, the system named is Wolbachia pipientis. The experiment in a line: Anti-Wolbachia Cell-Based Screen. Format: functional. Also noted: scale not given: in the data most compounds retested in dose-response had high values. Particulars: 5 µM.
Take `O=C(Cc1ccc(Br)s1)NCC(=O)Nc1cn[nH]c1`: the “Percent Effect” value came to -7.073%.

As to `O=C(c1cccc(S(=O)(=O)NCCCc2ccco2)c1)N1CCOCC1`, the “Percent Effect” value was 28.12%.

As to `CCOc1cc(C(=O)NS(C)(=O)=O)cc(-c2ccccc2)c1OC`, the “Percent Effect” value is given as 4.998%.

On to `CC(C)c1nc2n(n1)CC(NCc1nnc(-c3ccco3)o1)CC2` (stereo not drawn), for which the “Percent Effect” value is on record as -6.468%.

For `CC(NC(=O)NCCCn1cccn1)c1ccc2c(c1)NC(=O)CO2` (stereo not drawn), the “Percent Effect” value is on record as -10.21%.

As for `COc1ccccc1CC1CCCN(C(=O)c2cc[nH]n2)C1` (stereo not drawn), the “Percent Effect” value was 10.34%.

As for `CNC(=O)C(C)(C)N1CCC[C@H]1C(=O)NC(C)(C)C`, the “Percent Effect” value was -3.15%.

In the case of `CC(C)c1nn(C)c(N(C)C)c1CNCC(O)c1ccccc1` (stereo not drawn), the “Percent Effect” value is given as 92.25%.

On to `CN(CCc1ccccc1)Cc1nc(-c2cnccn2)no1`, for which the “Percent Effect” value is listed as -27.95%.

Take `CCOc1ccc(C#N)cc1NCC(=O)NC(=O)Nc1ccccc1`: the “Percent Effect” value was 91.19%.

As to `NC(=O)NCC(=O)N1CCC(c2cc(-c3ccccc3Cl)n[nH]2)CC1`, the “Percent Effect” value is 9.084%.

In the case of `CNC(=O)N1CCC2(CC1)CN(C)Cc1cc(F)ccc12.Cl`, the “Percent Effect” value worked out at 24.69%.

With `CCCn1nnnc1CSCc1cn2c(C)cccc2n1`, the “Percent Effect” value came out at 8.521%.

With `COc1cccc(SCC(=O)N2CCCC(N3CCCC3=O)C2)c1` (stereo not drawn), the “Percent Effect” value was 3.036%.

Take `CCCN1CCC(c2nc3ccc(-c4ccncc4)cn3n2)CC1.O=C(O)C(F)(F)F.O=C(O)C(F)(F)F`: the “Percent Effect” value is listed as 100.7%.

On to `COc1cccc(-c2nccc(C3CCCN3C)n2)c1` (stereo not drawn), for which the “Percent Effect” value came out at 102%.

For the molecule `O=C(C[C@@H]1COC[C@H]2CN(CC3CC3)C[C@@H]12)N1CCCCO1.O=C(O)C(F)(F)F`, the “Percent Effect” value was -10.75%.

Take `Cc1ccnc(NS(=O)(=O)c2cc(C(N)=O)n(C)c2)c1`: the “Percent Effect” value was 8.268%.

Take `Cc1c(CNC(=O)c2cn(CCC3CCCCN3)nn2)cnn1C` (stereo not drawn): the “Percent Effect” value is given as 10.08%.

As to `Cc1ccc(CN2CC[C@H]3CO[C@H](CN4CCCC4)[C@H]3C2)o1.O=C(O)C(F)(F)F.O=C(O)C(F)(F)F`, the “Percent Effect” value is -21.11%.

Consider `Cc1nc(NC2CCOCC2)cc(C2CCN2S(C)(=O)=O)n1` (stereo not drawn), for which the “Percent Effect” value was determined as 120.8%.

With `C[C@H]1CN(C(=O)c2ccoc2)C[C@@]12CCN(CCN(C)C)C2=O.O=C(O)C(F)(F)F`, the “Percent Effect” value turned out to be 113.7%.

For `CCc1nc(C2CCCN(C(=O)c3ccc4[nH]nnc4c3)C2)no1` (stereo not drawn), the “Percent Effect” value was 1.903%.

With `O=C(Cc1ccccc1)N1CC[C@@H]2CNS(=O)(=O)[C@@H]2CC1`, the “Percent Effect” value was determined as -4.028%.

As for `CCOC(=O)CNC(=O)C1OC(c2ccccc2)=NN1C(C)=O` (stereo not drawn), the “Percent Effect” value is recorded as 105.7%.

As to `CCc1nnc(NC(=O)N(CCOC)Cc2ccc(C)o2)s1`, the “Percent Effect” value is reported as -17.47%.

`O=C(c1cc2c(s1)CCC2)N1CCCC(c2cnccn2)C1` (stereo not drawn): the “Percent Effect” value came to 144.9%.

For `COCCC1COC2(CCN(C(=O)C3CCCC3)CC2)C1` (stereo not drawn), the “Percent Effect” value is listed as -1.347%.

As to `O=C(CCCn1cnc2ccccc2c1=O)Nc1nc[nH]n1`, the “Percent Effect” value came to 118.2%.

Regarding `COc1cccc2c1ccn2CC(=O)N[C@@H](CCSC)C(=O)O`, the “Percent Effect” value was 11.73%.

Consider `CC(C)C(C#N)N1CCN(C(=O)c2cc(-c3ccccn3)no2)CC1` (stereo not drawn), for which the “Percent Effect” value is recorded as -9.203%.

With `O=C(NCC(O)CN1CCc2ccccc2C1)Nc1cccnc1` (stereo not drawn), the “Percent Effect” value is recorded as 1.395%.

For `CCc1noc(CC)c1CC(=O)N1CCC(C(=O)NC(C)C)CC1`, the “Percent Effect” value is reported as -12.02%.

Take `Cc1cccnc1CN1CCN(C(=O)CCn2ccc(=O)[nH]c2=O)CC1`: the “Percent Effect” value is listed as -10.51%.

On to `CCc1nc(CN2CCN(C(=O)C3CCCCC3)CC2)cs1`, for which the “Percent Effect” value was 4.149%.

Take `CCS(=O)(=O)N1CCCc2ccc(NC(=O)Cc3ccc(F)cc3)cc21`: the “Percent Effect” value was found to be -6.577%.

As for `CCCOc1ccc2c(c1)OCC(C(=O)NC(C)Cn1cccn1)=C2` (stereo not drawn), the “Percent Effect” value is given as 18.55%.

With `CCn1cc(S(=O)(=O)N2CCC(C)Sc3ccccc32)cn1` (stereo not drawn), the “Percent Effect” value is listed as -6.533%.

Regarding `COc1cccc(COCC(=O)N2CCC(CC(N)=O)CC2)c1`, the “Percent Effect” value is listed as -12.19%.

Take `Cc1nn(C)c2nc3c(c(C(=O)/N=c4\[nH]nc(C(C)C)s4)c12)CCC3`: the “Percent Effect” value turned out to be 112.1%.

Turning to `Cc1cccc(OCCC(=O)N2CCN(S(=O)(=O)N(C)C)CC2)c1C`, the “Percent Effect” value is listed as -2.723%.

With `CCn1ncc2c1NC(=O)CC2c1cnc(-c2ccccn2)nc1` (stereo not drawn), the “Percent Effect” value is given as -2.059%.

For the molecule `O=C(O)C(F)(F)F.O=C(O)C(F)(F)F.O=C(c1ccsc1)N1CCOC2(CCN(Cc3cccnc3)CC2)C1`, the “Percent Effect” value stood at -15.45%.

Take `COc1ccccc1C(NC(=O)CN(C)C(C)C)c1noc(C)n1` (stereo not drawn): the “Percent Effect” value was -26.87%.

For `CCCn1ccnc1CN1CCc2[nH]cnc2C1Cc1ccccc1` (stereo not drawn), the “Percent Effect” value is given as -1.947%.

Consider `COc1ccccc1NC(=O)CC(C)NCCc1sc(C)nc1C` (stereo not drawn), for which the “Percent Effect” value is -7.62%.

For `Cc1ccc(C(=O)NC2CCN(C(=O)Nc3ccccn3)CC2)o1`, the “Percent Effect” value is 4.828%.

`CCN(Cc1ccccc1)C(=O)CCN1CC(O)C1`: the “Percent Effect” value was 89.96%.

As to `C=Cn1ncc(CN2C[C@@H]3C[C@@H](O)CN3C[C@@H]2Cc2ccccc2)c1C`, the “Percent Effect” value is recorded as 135.2%.

Turning to `CN1CCN(Cc2cnc3n2CCN(C(=O)c2ccoc2)C3)CC1`, the “Percent Effect” value is listed as 1.07%.

As for `Cl.c1cnc2c(c1)cc([C@@H]1CCCO1)n2CCN1CCOCC1`, the “Percent Effect” value was 92.89%.

As for `COc1cc(-c2n[nH]c(CC#N)n2)cc(OC)c1OC`, the “Percent Effect” value was found to be 137.1%.

For the molecule `Cc1csc(C2(NCc3nnc(-c4ccco4)o3)CCCC2)n1`, the “Percent Effect” value was -3.858%.

Take `Cc1cnn(C2CN(Cc3nc(-c4ccccc4C)no3)C2)c1`: the “Percent Effect” value came to 81.63%.

As to `CN(CCc1cnn(C)c1)C(=O)Cn1c(=O)[nH]c2ccccc21`, the “Percent Effect” value was 117.9%.

With `COc1ccc(-c2nnc(C(C)N3CCC4(CC3)OCCO4)o2)cc1` (stereo not drawn), the “Percent Effect” value was determined as -10.61%.

With `Cc1cc(-n2cncn2)ccc1C(=O)N(CC(F)(F)F)C(C)C`, the “Percent Effect” value was -3.659%.

In the case of `C=C1c2ccccc2C(=O)N1CCC(=O)N1CCNC(=O)C1`, the “Percent Effect” value is on record as -10.5%.
